From PubChem BioAssay (NCATS)
Results filed as inconclusive are left out. The source made the active and inactive calls. Unless noted, calls follow the shape of the dose curve; as a rule, active = well fitted curve in the direction sought with a large enough effect; inconclusive = small, poorly fitted or top-dose-only effect, or another doubt; inactive = no such curve, though single readings can be large; an effect the other way counts as inactive or inconclusive.

Assays:
[1] = qHTS for Inhibitors of Plasmodium falciparum (DD2) proliferation (AID 504314);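 also: parasite DNA measured by SYBR Green fluorescence after red cell lysis; plate controls were DMSO vehicle for no effect and artemisinin wells for full effect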
Method in brief: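 Parasite proliferation measured as SYBR Green signal from Plasmodium DNA, mature erythrocytes lacking DNA. 72 h incubation, 37C; activity scaled between vehicle and 0.29 uM artemisinin, with correction from vehicle-only plates.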

[2] = qHTS for Inhibitors of Plasmodium falciparum (GB4) proliferation (AID 504315);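 also: 0% = DMSO vehicle and -100% = 0.29 µM artemisinin control; nearly all actives have a fitted effect of over 50% in size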
Method in brief: (§1)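 Parasite growth measured as SYBR Green DNA fluorescence (ex 485, em 535 nm) after overnight lysis following 72 h culture at 37 °C, 0.3% parasitemia, 2.5% hematocrit. Values normalized against DMSO and 0.29 uM artemisinin controls, with plate-stack correction.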

[3] = qHTS for Inhibitors of Plasmodium falciparum (7G8) proliferation (AID 504316);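 also: series mostly up to about 6.7 µM; 0% = DMSO vehicle and -100% = 0.29 µM artemisinin full kill; nearly all actives have a fitted effect of over 65% in size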
Method in brief: as §1

[4] = qHTS for Inhibitors of Plasmodium falciparum (HB3) proliferation (AID 504318);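 also: 0% = DMSO vehicle and -100% = artemisinin control; nearly all actives have a fitted effect of over 60% in size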
Method in brief: as §1

[5] = qHTS for Inhibitors of Plasmodium falciparum (CP250) proliferation (AID 504320);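 also: plate controls were DMSO vehicle for no effect and 0.29 µM artemisinin control for full effect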
Method in brief: as §1

[6] = target: Atrial natriuretic peptide receptor 1 (Homo sapiens) (UniProt P16066); assay: Natriuretic polypeptide receptor (hNpr1) antagonism - Pilot CMLD screen (AID 1347052; calls by dose curve;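 also: HEK293 cells with hNpr1 stimulated by hNppA peptide at 0.1 nM; cGMP level read as GloSensor luciferase luminescence after agonist stimulation; series mostly up to about 9.2 µM; % is scaled to controls: 0 for no effect and ±100 for the full control effect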)
Atrial natriuretic peptide receptor 1 (Homo sapiens), sequence (P16066 whole entry, looked up): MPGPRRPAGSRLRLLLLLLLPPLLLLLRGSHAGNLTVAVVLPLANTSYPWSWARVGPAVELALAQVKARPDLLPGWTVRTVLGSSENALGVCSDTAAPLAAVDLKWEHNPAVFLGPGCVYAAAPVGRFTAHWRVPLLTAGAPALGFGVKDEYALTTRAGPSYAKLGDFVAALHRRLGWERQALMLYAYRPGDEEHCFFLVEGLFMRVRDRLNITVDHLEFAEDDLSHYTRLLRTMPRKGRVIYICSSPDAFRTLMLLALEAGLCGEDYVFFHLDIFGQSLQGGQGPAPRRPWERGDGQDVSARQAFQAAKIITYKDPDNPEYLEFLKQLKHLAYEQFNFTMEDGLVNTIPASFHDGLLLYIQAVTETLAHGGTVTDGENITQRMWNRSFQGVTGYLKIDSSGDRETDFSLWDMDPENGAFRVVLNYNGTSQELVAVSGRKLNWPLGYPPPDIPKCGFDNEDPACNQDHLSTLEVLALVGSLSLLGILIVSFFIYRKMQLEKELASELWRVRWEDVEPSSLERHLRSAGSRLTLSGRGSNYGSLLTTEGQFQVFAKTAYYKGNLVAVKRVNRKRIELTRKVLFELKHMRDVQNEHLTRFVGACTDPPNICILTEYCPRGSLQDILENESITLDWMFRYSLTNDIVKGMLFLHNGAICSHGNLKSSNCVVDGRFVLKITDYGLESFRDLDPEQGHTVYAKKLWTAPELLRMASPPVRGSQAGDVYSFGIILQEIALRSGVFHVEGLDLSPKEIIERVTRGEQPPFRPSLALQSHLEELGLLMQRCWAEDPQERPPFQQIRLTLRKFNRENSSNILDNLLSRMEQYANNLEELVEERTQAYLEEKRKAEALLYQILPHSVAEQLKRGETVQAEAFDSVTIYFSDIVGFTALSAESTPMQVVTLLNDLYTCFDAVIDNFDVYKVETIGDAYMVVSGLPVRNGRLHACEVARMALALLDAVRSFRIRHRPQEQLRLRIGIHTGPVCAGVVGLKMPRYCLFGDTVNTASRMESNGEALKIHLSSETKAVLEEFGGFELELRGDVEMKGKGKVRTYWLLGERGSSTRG

COC(=O)N[C@H](C(C(=O)OC)=C(C)NCc1ccccc1)c1cccs1
inactive: Potency [1] | Potency [2] | Potency [3] | Potency [4] | Potency [5] | Potency [6]

COCCN1C(=O)N[C@@H](c2cccc(C(F)(F)F)c2)[C@H](C(=O)OC)[C@H]1C
inactive: Potency [1] | Potency [2] | Potency [3] | Potency [4] | Potency [5] | Potency [6]

C=CCOC(=O)N[C@@H](c1cccs1)C(C(C)=O)C(C)=O
inactive: Potency [1] | Potency [2] | Potency [3] | Potency [4] | Potency [5] | Potency [6]

CCN1C(=O)NC(c2ccc(Br)cc2)C(C(C)=O)=C1C (stereo not drawn)
inactive: Potency [1] | Potency [2] | Potency [3] | Potency [4] | Potency [5] | Potency [6]

CCCCC1=CC2=C(c3ccco3)C(=O)C(C)(OC(=O)c3ccc(OC)cc3)C(=O)C2=CN1Cc1ccc2c(c1)OCO2 (stereo not drawn)
inactive: activity, negative = inhibition [1] 4.29% [at 1.12 µM] | Potency [2] | Potency [3] | Potency [4] | Potency [5] | Potency [6]

CCOC(=O)[C@@]1([C@@H](NC(=O)OC)c2cccc(C)c2)CCCC1=O
inactive: Potency [1] | Potency [2] | Potency [3] | Potency [4] | Potency [5] | Potency [6]

COC(=O)NC(C(=O)OC)(C(=O)OC)c1ccccc1
inactive: Potency [1] | Potency [2] | Potency [3] | Potency [4] | Potency [5] | Potency [6]

C=C(C[C@]1(C(=O)OC)C[C@]2(CC=C(C)C)C(=O)C(C(=O)CC(C)C)=C(O)[C@@](CC=C(C)C)(C1)C2=O)C(=O)OC
inactive: Potency [1] | Potency [2] | Potency [3] | Potency [4] | Potency [5] | Potency [6]

CCOC(=O)CN1C(=O)[C@]2(OCCC=C[C@@H]2C)c2ccccc21
inactive: Potency [1] | Potency [2] | Potency [3] | Potency [4] | Potency [5] | Potency [6]

CCN1C(=NCc2ccco2)N[C@@H](c2ccccc2)[C@H](C(=O)OC)[C@H]1C
inactive: Potency [1] | Potency [2] | Potency [3] | Potency [4] | Potency [5] | Potency [6]

C[C@H]1Cc2c(-c3ccccc3)nc3c(c2CO1)CN(C(=O)Nc1cccc(C#N)c1)CC3
inactive: activity, negative = inhibition [1] -4.46% [at 1.12 µM] | Potency [2] | Potency [3] | Potency [4] | Potency [5] | Potency [6]

COc1cccc([C@H]2Oc3ccc(OC)cc3C(=NOCC[C@@H]3C=C[C@H](OC(C)=O)[C@@H](COC(C)=O)O3)[C@H]2O)c1
inactive: Potency [1] | Potency [2] | Potency [3] | Potency [4] | Potency [5] | Potency [6]

CC1(OC(=O)C2CCCC2)C(=O)C=C2C=C(c3ccsc3)N(C3CCCC3)C=C2C1=O (stereo not drawn)
inactive: activity, negative = inhibition [1] -4.53% [at 1.12 µM] | Potency [2] | Potency [3] | Potency [4] | Potency [5] | Potency [6]
